Inconclusive results are not listed. Calls of active or inactive are those of the source. Calls follow the shape of the dose curve; as a rule, active = well fitted inhibition curve with a large enough effect; inconclusive = small, poorly fitted or top-dose-only effect; inactive = no such curve, though single readings can be large or run the other way.
Test: Tertiary RLuc qRT-PCR qHTS assay for Zika virus inhibitors (AID 1347169); also: top concentration of the series differs between compounds; nearly all actives have a fitted effect of over 55% in size
Details: infected Vero cells, reporter luminescence, 48-72 h; series mostly up to 45.9 µM; activity change, negative = inhibition: at the top concentration
How it was run: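 Vero, 1,000 cells/well, o/n 37 C; cpd pinned in DMSO; ZIKV-RLuc Cambodian, MOI 1-2, 48-72 h 37 C; live-cell RLuc substrate, lum read at 1-1.5 h.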
% is scaled to controls: 0 for no effect and ±100 for the full control effect.

Row | Structure (SMILES) | activity change, negative = inhibition | Potency
1 | S=c1[nH]c(-c2ccccc2)cn1-c1ccccc1 | -7.22% (inactive) | 
2 | O=C(Nc1cccc(C(=O)Nc2ccc(S(=O)(=O)O)c3cc(S(=O)(=O)O)cc(S(=O)(=O)O)c23)c1)Nc1cccc(C(=O)Nc2ccc(S(=O)(=O)O)c3cc(S(=O)(=O)O)cc(S(=O)(=O)O)c23)c1 |  | inactive
3 | Cn1c(=O)c2[nH]c(-c3ccccc3)nc2n(C)c1=O | 2.51% (inactive) | 

Reference: PubChem BioAssay (NCATS)
